Cardiac RTF inh: cardiac RTF calcium desensitization; P19429+P45379; IANBD-labeled cardiac RTF, Ca2+ fluorescence; inhibition, % at 7.15 µM; 0.12% of 340,000 active; AID 493244;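 active means inhibition above the mean inhibition of all tested compounds plus 3 SD, cut at about 17% in these data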;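 further: assay run at fixed EC70 calcium of 1.6 mM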
Myeloid diff 2: myeloid differentiation induction; ER-HoxA9 myeloid progenitors, lysozyme-GFP differentiation, flow cytometry; calls only at 10 µM; 1% of 360,000 active; AID 624256;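 active means normalized GFP-positive differentiation at or above the plate's own cutoff, the solvent-only control mean plus 3 SD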;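 further: cells exposed to compound for four days before flow analysis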
cardiac RTF act: increases calcium sensitivity of human cardiac regulated thin filaments | IANBD-labeled TnC RTF fluorescence at EC20 calcium; 0% EC20 calcium, 100% full calcium | activation, % at 7.2 µM | 0.24% of 340,000 active | AID 493008;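 active means activation above the mean over all tested compounds plus 3 SD, cut at about 30% in these data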;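 further: rise in fluorescence read as greater calcium sensitivity of cardiac thin filaments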
CRFBP-R2 block: blocks CRF-induced signaling of the CRF-BP/CRF-R2 complex; HEK293 CRF-R2/CRF-BP, CRF-induced calcium fluorescence; inhibition, % at 11.8 µM; 0.59% of 350,000 active; AID 588475;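 active means inhibition of the ligand-induced calcium signal above about 50% at the single tested concentration, limit read from the data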
CRFBP-R2 agonist: agonists of human CRF-binding protein/CRF-R2 receptor complex | 0.46% of 350,000 active | activation, % at 13.2 µM | AID 588473 | HEK293 CRF-R2/CRF-BP, calcium dye fluorescence (FLIPR); percent of saturating CRF peptide response;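 active means activation of at least 50%, plus an integration ratio under a set limit after plate pattern correction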
Myeloid diff: compounds promoting myeloid differentiation; AID 651706; calls only; 2% of 2,300 active; ER-HoxA9 myeloid progenitors, GFP/Mac1 double-positive flow; shares compounds with Myeloid diff 2;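 active means share of green or green-and-red cells above 9 and 9% in run 1 or 4 and 3% in run 2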
GFP autofluor: counter-screen for myeloid differentiation promoters: compound fluorescence | shares compounds with Myeloid diff 2 | ER-HoxA9 myeloid progenitors, no estrogen, GFP autofluorescence flow cytometry; vehicle wells 0%, positive control 100% | fluorescence response, % (test concentration not listed) | 7.4% of 2,300 active | AID 651707;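 active means over 5% cells positive for green fluorescent reporter, or over 2% positive for both it and APC stain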
Calls only. In the library only some 2.2% were active in any assay of this set; here they are far more common.

What do the screens show for `CC(=O)N1Cc2cc(C(=O)NCC(F)(F)F)nc(-c3cccc(-c4cc5ccccc5o4)c3)c2[C@H]1CCO`?
Myeloid diff 2: inactive

How did NC(N)=NS(=O)(=O)c1ccc(NC(=S)NC(=O)c2ccc(Br)cc2)cc1 do in these assays?
Cardiac RTF inh: inactive; Myeloid diff 2: inactive; cardiac RTF act: inactive; CRFBP-R2 block: inactive; CRFBP-R2 agonist: inactive

Results for CSc1cccc(CN2CCN(Cc3ccc(F)c(F)c3)C(CCO)C2)c1 (stereo not drawn) ?
Cardiac RTF inh: inactive; Myeloid diff 2: inactive; cardiac RTF act: inactive; CRFBP-R2 block: inactive; CRFBP-R2 agonist: inactive

How did COc1ccc(-c2nn(-c3ccccc3)cc2/C=N/Nc2ccc(S(N)(=O)=O)cc2[N+](=O)[O-])cc1OC do in these assays?
Cardiac RTF inh: inactive; Myeloid diff 2: inactive; cardiac RTF act: inactive; CRFBP-R2 block: inactive; CRFBP-R2 agonist: inactive; Myeloid diff: inactive; GFP autofluor: inactive

Results for COc1ccc(-c2ccc3[nH]c4c(c3c2)CCN2C[C@@H]([C@H](C)O)[C@@H](N(C)C(=O)Nc3cc(Cl)cc(Cl)c3)C[C@@H]42)cc1 ?
Myeloid diff 2: active; CRFBP-R2 block: inactive; CRFBP-R2 agonist: inactive; Myeloid diff: inactive; GFP autofluor: inactive

What do the screens show for `COC(=O)c1cc(NC(=O)CN2CCc3cc4c(cc3C2)OCCCO4)cc(C(=O)OC)c1`?
Cardiac RTF inh: inactive; Myeloid diff 2: inactive; cardiac RTF act: inactive; CRFBP-R2 block: inactive; CRFBP-R2 agonist: inactive; Myeloid diff: inactive; GFP autofluor: inactive

How did CCCC(=O)NC(=S)Nc1cc(-c2nc3ncccc3o2)ccc1C do in these assays?
Cardiac RTF inh: inactive; Myeloid diff 2: inactive; cardiac RTF act: inactive; CRFBP-R2 block: inactive; CRFBP-R2 agonist: inactive

What do the screens show for `CO[C@@H]1CN(C)C(=O)c2ccc(NC(=O)C3CCCC3)cc2OC[C@@H](C)N(Cc2ccc(F)cc2)C[C@H]1C`?
Myeloid diff 2: inactive

Results for CC(C)CC1C(=O)N(Cc2cn(CC3CCCCC3)nn2)CCS(=O)(=O)N1Cc1ccc(-c2ccncc2)cc1 (stereo not drawn) ?
Myeloid diff 2: inactive; CRFBP-R2 block: inactive; CRFBP-R2 agonist: inactive; Myeloid diff: inactive; GFP autofluor: inactive

How did Cc1ccc(C(=O)NNC(=O)CSc2nnc(-c3ccncc3)n2-c2ccc(C)cc2)cc1 do in these assays?
Cardiac RTF inh: inactive; Myeloid diff 2: inactive; cardiac RTF act: inactive; Myeloid diff: inactive; GFP autofluor: inactive

What do the screens show for `CC1Nc2ncnc(N3CCOCC3)c2N(Cc2ccccc2)C1=O` (stereo not drawn)?
Cardiac RTF inh: inactive; Myeloid diff 2: inactive; cardiac RTF act: inactive; CRFBP-R2 block: inactive; CRFBP-R2 agonist: inactive; Myeloid diff: inactive; GFP autofluor: inactive

What do the screens show for `Cc1ccc(-c2nnc(-c3ccc(NC(=O)Cc4cccs4)cc3)o2)cc1`?
Cardiac RTF inh: inactive; Myeloid diff 2: active; cardiac RTF act: inactive; CRFBP-R2 block: inactive; CRFBP-R2 agonist: inactive; Myeloid diff: inactive; GFP autofluor: inactive

Results for CC(C)CN(C(=O)c1ccc([N+](=O)[O-])s1)c1c(N)n(Cc2ccccc2)c(=O)[nH]c1=O ?
Cardiac RTF inh: inactive; Myeloid diff 2: active; cardiac RTF act: inactive; CRFBP-R2 block: inactive; CRFBP-R2 agonist: inactive; Myeloid diff: inactive; GFP autofluor: inactive

Results for COc1cccc(NC(=O)N2CCCC2C(=O)NCc2ccc(Cl)cc2)c1 (stereo not drawn) ?
Cardiac RTF inh: inactive; Myeloid diff 2: inactive; cardiac RTF act: inactive; CRFBP-R2 block: inactive; CRFBP-R2 agonist: inactive; Myeloid diff: inactive; GFP autofluor: inactive

Results for CCN(C[C@H]1N[C@@](CC)(C(=O)OC)[C@H]2C(=O)N(C)C(=O)[C@@H]12)S(=O)(=O)c1ccc(OC(F)(F)F)cc1 ?
Cardiac RTF inh: inactive; Myeloid diff 2: inactive; cardiac RTF act: inactive; CRFBP-R2 block: inactive; CRFBP-R2 agonist: inactive

How did COc1ccc(CNC(=O)c2cc(C)nn2-c2ccccc2)cc1 do in these assays?
Cardiac RTF inh: inactive; Myeloid diff 2: inactive; cardiac RTF act: inactive; CRFBP-R2 block: inactive; CRFBP-R2 agonist: inactive

Results for O=C(C1CC1)N1CCc2cc(S(=O)(=O)NCC3COc4ccccc4O3)ccc21 (stereo not drawn) ?
Cardiac RTF inh: inactive; Myeloid diff 2: active; cardiac RTF act: inactive; CRFBP-R2 block: inactive; CRFBP-R2 agonist: inactive; Myeloid diff: inactive; GFP autofluor: inactive
